According to PubChem BioAssay AID1159580 (chemical genetic matrix, 2015):
“And” between values parts separate entries of the source, which are not always exact repeats. Equal values may be shown once. Among all 5,500 compounds or so, about 2,000 (36%) were called active. Roughly 18% stayed inconclusive and do not appear here. Rule as the data show it: active = normalized growth mostly below about 0.91 (no sharp cut-off); inconclusive = no clear call, values can overlap the other calls; inactive = mostly above about 0.92. Some of the results follow.

Experiment: chemical genetic growth profiling, strain panel (AID 1159580);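 also: tested at 20 µM; growth read once vehicle control cultures reached saturation at 30 °C; 1 = growth at the plate median or of vehicle wells; lower values mean less growth of the strain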
Settings: S. cerevisiae deletion strains, growth OD

In the case of CC(C)c1ccc2c(c1)CCC1[C@](C)(CN)CCC[C@]21C (stereo partly specified), the normalized growth (locus YAL013W, strain DEP1, stronger effect = lower value) is reported as 0.598 (active), the normalized growth (locus YAL021C, strain ccr4, stronger effect = lower value) is reported as 0.819 (active) and the normalized growth (locus YAL026C, strain drs2, stronger effect = lower value) is reported as 0.0819 (active). The normalized growth (locus YAL030W, strain snc1, stronger effect = lower value) was 1.01 (inactive), the normalized growth (locus YBL061C, strain skt5, stronger effect = lower value) was 1.01 (inactive) and the normalized growth (locus YBR009C, strain hhf1, stronger effect = lower value) was 0.927 (inactive). For the same molecule, the normalized growth (locus YBR021W, strain FUR4, stronger effect = lower value) was 0.392 (active), the normalized growth (locus YBR023C, strain chs3, stronger effect = lower value) was 0.947 (inactive) and the normalized growth (locus YBR171W, strain sec66, stronger effect = lower value) was 1.02 (inactive). The normalized growth (locus YBR229C, strain ROT2, stronger effect = lower value) was 0.925 (inactive), the normalized growth (locus YBR231C, strain swc5, stronger effect = lower value) was 0.974 (inactive) and the normalized growth (locus YBR279W, strain paf1, stronger effect = lower value) was 0.976 (inactive). The normalized growth (locus YCL011C, strain gbp2, stronger effect = lower value) was 0.942 (inactive), the normalized growth (locus YCL016C, strain dcc1, stronger effect = lower value) was 0.952 (inactive) and the normalized growth (locus YCL029C, strain bik1, stronger effect = lower value) was 0.652 (active). The normalized growth (locus YCL061C, strain MRC1, stronger effect = lower value) was 0.983 (inactive), the normalized growth (locus YCL069W, strain vba3, stronger effect = lower value) was 1 (inactive) and the normalized growth (locus YCR088W, strain abp1, stronger effect = lower value) was 1.01 (inactive). The normalized growth (locus YDL005C, strain med2, stronger effect = lower value) was 1.03 (inactive), the normalized growth (locus YDL035C, strain GPR1, stronger effect = lower value) was 0.253 (active) and the normalized growth (locus YDL040C, strain nat1, stronger effect = lower value) was 1.01 (inactive). For the same molecule, the normalized growth (locus YDL074C, strain BRE1, stronger effect = lower value) was 0.45 (active), the normalized growth (locus YDL101C, strain DUN1, stronger effect = lower value) was 0.199 (active) and the normalized growth (locus YDL134C, strain PPH21, stronger effect = lower value) was 0.486 (active). For the same molecule, the normalized growth (locus YDL185W, strain tfp1, stronger effect = lower value) was 0.88 (active), the normalized growth (locus YDL192W, strain arf1, stronger effect = lower value) was 0.0814 (active) and the normalized growth (locus YDR001C, strain nth1, stronger effect = lower value) was 1.02 (inactive). The normalized growth (locus YDR069C, strain doa4, stronger effect = lower value) was 0.839 (active), the normalized growth (locus YDR101C, strain arx1, stronger effect = lower value) was 0.13 (active) and the normalized growth (locus YDR137W, strain rgp1, stronger effect = lower value) was 1.03 (inactive). The normalized growth (locus YDR150W, strain NUM1, stronger effect = lower value) was 0.786 (active), the normalized growth (locus YDR159W, strain sac3, stronger effect = lower value) was 1.02 (inactive) and the normalized growth (locus YDR162C, strain NBP2, stronger effect = lower value) was 0.0633 (active). For the same molecule, the normalized growth (locus YDR195W, strain ref2) was 1.1 (inactive), the normalized growth (locus YDR297W, strain sur2, stronger effect = lower value) was 0.992 (inactive) and the normalized growth (locus YDR318W, strain mcm21, stronger effect = lower value) was 0.457 (active). The normalized growth (locus YDR334W, strain swr1, stronger effect = lower value) was 1.01 (inactive), the normalized growth (locus YDR335W, strain msn5, stronger effect = lower value) was 0.969 (inactive) and the normalized growth (locus YDR388W, stronger effect = lower value) was 0.284 (active). For the same molecule, the normalized growth (locus YDR392W, strain spt3, stronger effect = lower value) was 0.5 (active), the normalized growth (locus YDR502C, strain sam2, stronger effect = lower value) was 0.0848 (active) and the normalized growth (locus YEL003W, strain gim4, stronger effect = lower value) was 0.927 (inactive). For the same molecule, the normalized growth (locus YEL037C, strain rad23, stronger effect = lower value) was 1.01 (inactive), the normalized growth (locus YEL061C, strain CIN8 (second series), stronger effect = lower value) was 1.01 (inactive) and the normalized growth (locus YEL061C, strain CIN8, stronger effect = lower value) was 0.65 (active). For the same molecule, the normalized growth (locus YER015W, strain faa2, stronger effect = lower value) was 0.951 (inactive), the normalized growth (locus YER016W, strain bim1, stronger effect = lower value) was 1.02 (inactive) and the normalized growth (locus YER110C, stronger effect = lower value) was 0.684 (active). For the same molecule, the normalized growth (locus YER111C, strain swi4, stronger effect = lower value) was 1.03 (inactive), the normalized growth (locus YER155C, strain BEM2 (second series), stronger effect = lower value) was 0.367 (active) and the normalized growth (locus YER167W, strain BCK2, stronger effect = lower value) was 0.661 (active). The normalized growth (locus YFR010W, strain ubp6, stronger effect = lower value) was 0.811 (active), the normalized growth (locus YGL078C, strain dbp3, stronger effect = lower value) was 0.906 (active) and the normalized growth (locus YGL086W, strain mad1, stronger effect = lower value) was 0.167 (active). For the same molecule, the normalized growth (locus YGL167C, strain pmr1, stronger effect = lower value) was 1.01 (inactive), the normalized growth (locus YGL173C, strain kem1, stronger effect = lower value) was 0.971 (inactive) and the normalized growth (locus YGL227W, strain vid30, stronger effect = lower value) was 1.02 (inactive). For the same molecule, the normalized growth (locus YGL240W, strain doc1, stronger effect = lower value) was 0.959 (inactive), the normalized growth (locus YGL248W, strain PDE1, stronger effect = lower value) was 0.368 (active) and the normalized growth (locus YGL253W, strain hxk2, stronger effect = lower value) was 0.973 (inactive). The normalized growth (locus YGR078C, strain PAC10, stronger effect = lower value) was 0.334 (active), the normalized growth (locus YGR135W, strain pre9, stronger effect = lower value) was 0.117 (active) and the normalized growth (locus YGR229C, strain SMI1, stronger effect = lower value) was 0.0707 (active). For the same molecule, the normalized growth (locus YGR252W, strain gcn5, stronger effect = lower value) was 0.174 (active), the normalized growth (locus YHR013C, strain ard1, stronger effect = lower value) was 0.886 (inactive) and the normalized growth (locus YHR027C, strain rpn1, stronger effect = lower value) was 1.02 (inactive). For the same molecule, the normalized growth (locus YHR030C, strain SLT2, stronger effect = lower value) was 0.183 (active) and 0.967 (inactive), the normalized growth (locus YHR079C, strain IRE1 (second series), stronger effect = lower value) was 0.646 (active) and the normalized growth (locus YHR079C, strain IRE1, stronger effect = lower value) was 0.964 (inactive). For the same molecule, the normalized growth (locus YHR094C, strain hxt1, stronger effect = lower value) was 0.949 (inactive), the normalized growth (locus YHR129C, strain ARP1, stronger effect = lower value) was 0.701 (active) and the normalized growth (locus YHR142W, strain chs7, stronger effect = lower value) was 0.89 (inactive). For the same molecule, the normalized growth (locus YHR200W, strain rpn10, stronger effect = lower value) was 0.162 (active), the normalized growth (locus YIL066C, strain RNR3, stronger effect = lower value) was 0.34 (active) and the normalized growth (locus YIL073C, strain SPO22, stronger effect = lower value) was 0.147 (active). The normalized growth (locus YIL125W, strain kgd1, stronger effect = lower value) was 0.961 (inactive), the normalized growth (locus YIR030C, strain dcg1, stronger effect = lower value) was 0.19 (active) and the normalized growth (locus YJL092W, strain hpr5, stronger effect = lower value) was 0.991 (inactive). For the same molecule, the normalized growth (locus YJL095W, strain BCK1 (second series), stronger effect = lower value) was 0.995 (inactive), the normalized growth (locus YJL095W, strain BCK1, stronger effect = lower value) was 0.108 (active) and 0.995 (inactive) and the normalized growth (locus YJL115W, strain asf1, stronger effect = lower value) was 1.01 (inactive). The normalized growth (locus YJL129C, strain trk1, stronger effect = lower value) was 0.954 (inactive), the normalized growth (locus YJL134W, strain LCB3, stronger effect = lower value) was 0.987 (inactive) and the normalized growth (locus YJL154C, strain vps35, stronger effect = lower value) was 1.02 (inactive). The normalized growth (locus YJL164C, strain tpk1, stronger effect = lower value) was 0.931 (inactive), the normalized growth (locus YJL166W, strain qcr8, stronger effect = lower value) was 0.894 (active) and the normalized growth (locus YJL168C, strain set2, stronger effect = lower value) was 0.714 (active). The normalized growth (locus YJL187C, strain SWE1 (second series), stronger effect = lower value) was 0.243 (active), the normalized growth (locus YJR043C, strain POL32, stronger effect = lower value) was 0.635 (active) and the normalized growth (locus YJR066W, strain TOR1, stronger effect = lower value) was 0.919 (inactive). The normalized growth (locus YJR075W, strain HOC1, stronger effect = lower value) was 0.392 (active).
